Data published in PubChem BioAssay (NCI).
“And” between values parts separate entries of the source, which are not always exact repeats. Equal values may be shown once. This is part of a sample that, as a whole, favours compounds with a hit. Of some 83,000 tested, about 20% had one in any assay.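 Step 1: grow cells in 96-well plates. Step 2: add test compound at a single concentration. Step 3: incubate 48 h. Step 4: record percent growth.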 The source made the active and inactive calls.

The compounds below were run on HCC-2998 colon (assay: NCI-60 one-dose screen, 48 h (100 = growth as untreated, 0 = no growth, -100 = all killed)). Settings: 0.25 µM.
Experimental: Growth inhibition of the HCC-2998 human tumor cell line is measured as a screen for anti-cancer activity. Cells are grown in 96 well plates and exposed to the test compound for 48 hours. Compounds are tested at a single concentration, which is 10^-5 M for most compounds. The reported endpoint is percent growth (GI% or GIPRCNT), where numbers from 0 - 100% represent growth inhibition, and numbers from -100% - 0 represent cell death. For example, a value of 40 represents 60% growth inhibition. A value of 0 means no net growth occurred over the course of the experiment. A value of -40 indicates 40% of cells at the beginning of the experiment died by the end of the experiment. A value of -100 means all cells are dead at the end of the experiment.
NCI-60 Human Tumor Cell Lines Screen was performed using the standard one-dose NCI protocol, which is described in more detail at https://dtp.cancer.gov/discovery_development/nci-60/default.htm.
Compounds with GIPRCNT values below 10 were considered active. Activity score was based on GIPRCNT using the following formula: […]
Score is 0 for GIPRCNT values of 100 or above, 50 for GIPRCNT values of 0, and 100 for GIPRCNT values of -100.
For `CCCCCCCCCCCCCCCc1ccc(Cl)c(O)c1Cl` (tested in a mixture with another compound), the growth was 38.6% (inactive).

Same assay, conditions: 10 µM
For `CC#C[C@]1(O)CC[C@H]2[C@@H]3CCC4=CC(=O)CCC4=C3[C@@H](c3ccc4c(c3)OCO4)C[C@@]21C`, the growth was 94.4% (inactive).
With `CCCCCCCCCCCCCCCc1ccc(Cl)c(O)c1Cl` (tested in a mixture with another compound) the growth was 116% (inactive).
For `CC(C)(C)c1cc(NC(=O)Cc2ccc(-c3cnc4cc(-c5cnn(CCN6CCOCC6)c5)ccc4n3)cc2)no1`, the growth was 40.3% (inactive).

Same assay, conditions: 10 µM unless noted
`Nc1ccccc1Nc1ccccc1` was tested, and the growth was 98.7% (inactive) and 96.4% (inactive).
In the case of `O=C=NC(c1ccccc1)(c1ccccc1)c1ccccc1`, the growth is reported as 111% (inactive).
With `O=C(O)c1cc(C(=O)O)cc([N+](=O)[O-])c1` the growth was 110% (inactive).
With `CCOc1ccc2c(S(=O)(=O)O)cccc2c1[N+](=O)[O-]` the growth was 109% (inactive).
`CCOC(=O)c1sc(N)nc1-c1ccccc1` was tested, and the growth was 102% (inactive).
In the case of `Cn1c(=O)c2[nH]c(CCCCCCCCc3nc4ccccc4[nH]3)nc2n(C)c1=O`, the growth is reported as 59.2% (inactive) and 86.5% (inactive).
With `Cc1cccc(/C=C\C(=O)c2ccccc2)c1` the growth was 97% (inactive) and 103% (inactive).
`O=C(CN1CCOCC1)N1CCOCC1` was tested, and the growth was 104% (inactive) and 105% (inactive).
With `CN(C)c1ccc2nc3ccc(=[N+](C)C)cc-3sc2c1` the growth was 49% (inactive) and 36.7% (inactive) and 53.9% (inactive).
`C#CCN(C)Cc1ccccc1` was tested, and the growth was 103% (inactive) and 97.7% (inactive).
In the case of `NC(=O)c1ccccc1OCC(O)CO` (stereo not given), the growth is reported as 114% (inactive).
`CCC(=O)C(CC)c1cccc(OC)c1` (stereo not given) was tested, and the growth was 112% (inactive).
In the case of `CCCCCCCCCCCCCCCc1cc(O)ccc1N`, the growth is reported as 96.4% (inactive) and 101% (inactive).
With `COc1cc(/C=N/Nc2nc3c([nH]2)c(=O)n(C)c(=O)n3C)ccc1O` the growth was 102% (inactive) and 124% (inactive).
In the case of `COc1ccc(S(=O)(=O)N2CCOCC2)cc1NC(=O)c1[nH]c(C)c2c1CCCCC2=O`, the growth is reported as 102% (inactive) and 69.8% (inactive).
For `CO/N=C/C=C\C(=O)N/C=C/C[C@H]1/C=C/[C@H](O)/C=C\C=C\c2cccc(O)c2C(=O)O1`, the growth was 59.3% (inactive) and 29.1% (inactive).
For `Nc1ccc2[nH]c(-c3ccccc3)cc(=O)c2c1`, the growth was 78.3% (inactive).
In the case of `Cc1cc(C)c(N)c(Br)c1`, the growth is reported as 112% (inactive).
For `OCCN1CCN(CCO)CC1`, the growth was 102% (inactive) and 95.7% (inactive) and 107% (inactive).
In the case of `COc1cc(C(=O)c2ccc3c(c2)OCO3)cc(OC)c1OC`, the growth is reported as 60.1% (inactive) and 54.8% (inactive).
`Cc1nn(-c2ccccc2)nc1C(=O)Nc1ccccc1C(=O)NCC1CC1` was tested, and the growth was 102% (inactive) and 116% (inactive).
For `CCc1c(CC(=O)O)c2cc(C)ccc2n1Cc1ccc(Cl)cc1`, the growth was 125% (inactive) and 98.4% (inactive).
For `CCN(CC)CCCC(CNc1ccnc2cc(Cl)ccc12)c1ccc(Cl)cc1` (stereo not given), the growth was -76.8% (active) and -93.6% (active).
With `c1ccc(NCc2ccc3c(c2)OCO3)cc1` the growth was 102% (inactive) and 112% (inactive).
With `CN(Cc1ccccc1)Cc1ccccc1` the growth was 99.4% (inactive).
For `CN(C)CCCNC1=C(Cl)C(=O)c2ccccc2C1=O`, the growth was -0.125% (active) and -63.6% (active).
In the case of `CCN(CC)CCc1nc(-c2ccccc2)no1`, the growth is reported as 113% (inactive) and 111% (inactive).
With `COc1ccc(CCN(C)CCCC(C#N)(c2ccc(OC)c(OC)c2)C(C)C)cc1OC` (stereo not given) the growth was 99.7% (inactive) and 111% (inactive) and 97.5% (inactive).
In the case of `CC(=O)Nc1ccc(O)cc1`, the growth is reported as 102% (inactive) and 68.4% (inactive) and 110% (inactive).
`COc1cc(Nc2nc3ccccc3nc2NS(=O)(=O)c2ccc(NC(=O)c3ccc(C)c(OC)c3)cc2)cc(OC)c1` was tested, and the growth was 68.5% (inactive).
With `CCC(O)c1ccccc1` (stereo not given) the growth was -87.7% (active).
`N#C/C(=C1C=C/C(=N/O)C(Br)=C/1)c1ccccc1` was tested, and the growth was 58.3% (inactive).
`CC(=O)Oc1cc(C(=O)O)cc(OC(C)=O)c1OC(C)=O` was tested, and the growth was 102% (inactive) and 100% (inactive).
In the case of `CC1(C)[C@@H](OC(=O)CCC(=O)O)CC[C@]2(C)[C@H]3C(=O)C=C4[C@@H]5C[C@@](C)(C(=O)O)CC[C@]5(C)CC[C@@]4(C)[C@]3(C)CC[C@@H]12`, the growth is reported as 103% (inactive) and -71.7% (active).

Same assay, conditions: 30 µM
For `CC(C)(C)c1cc(NC(=O)Cc2ccc(-c3cnc4cc(-c5cnn(CCN6CCOCC6)c5)ccc4n3)cc2)no1`, the growth was 39.4% (inactive).

Same assay, conditions: 100 µM
For `CC#C[C@]1(O)CC[C@H]2[C@@H]3CCC4=CC(=O)CCC4=C3[C@@H](c3ccc4c(c3)OCO4)C[C@@]21C`, the growth was -22.7% (active).
